KB-V1 cytotox = KB-V1 MDR subline cytotoxicity; KB-V1 MDR cells viability, CellTiter-Glo, 72 h; Potency, µM (titrated, usually from 46.1 µM), hits mostly cytotoxic; 3.4% of 400,000 active; note: potency is the fitted concentration of half-maximal effect; % is set by controls: 0 for no effect and ±100 for the full control effect; nearly all actives have a fitted effect of over 60% in size
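Luminescent ATP read-out (CellTiter-Glo, 10 min) measures survival of drug-selected KB-V1 MDR cells after 72 h, 37 degrees C compound exposure. Medium: phenol-red-free DMEM, 10% FBS. Values from fitted concentration-response curves.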
IL-1B inflam inh = inhibitors of inflammasome signaling (IL-1 beta secretion); THP-1 LPS/ATP IL-1B secretion, AlphaLISA, 16 h; active compounds read low; activity change, % at 57.5 µM; 4.7% of 360,000 active; in the data active = activity change below about -50%; inconclusive = mostly about -30% to -49%; note: % is set by controls: 0 for no effect and ±100 for the full control effect
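Secreted IL-1B measured by AlphaLISA bead assay after 16 h compound exposure of THP-1 cells; compounds (final up to 57.5 uM) added 1 h before LPS (250 ng/mL) and ATP (1.25 mM) stimulation; lower signal means less secretion.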
MCF10A rereplic = DNA re-replication induction in MCF 10a cells; MCF 10A DNA re-replication, Hoechst nuclear intensity, 48 h; Potency, µM (top dose mostly 46.1 µM), without a hit: at the top dose activity, positive = re-replication, actives largely listed as activators; 2.9% of 350,000 active; AID 624296; note: potency is the fitted concentration of half-maximal effect; % of control where 0% means no effect; nearly all actives have a fitted effect of over 50% in size
KB-3-1 tox = kills parental KB-3-1 adenocarcinoma cells | KB-3-1 viability, CellTiter-Glo ATP luminescence, 72 h | Potency, µM (doses to about 46.1 µM), most hits filed as cytotoxic | 1.4% of 400,000 active | AID 1347075; note: potency is the fitted concentration of half-maximal effect; % is set by controls: 0 for no effect and ±100 for the full control effect; nearly all actives have a fitted effect of over 60% in size
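Luminescent ATP read-out (CellTiter-Glo) measures survival of drug-naive KB-3-1 cells after 72 h compound exposure at 37 °C. Titration series was screened from lowest to highest concentration, with DMSO vehicle plates as background controls.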
SW480 rerep = induces DNA re-replication in SW480 colon adenocarcinoma cells; SW480 DNA re-replication, Hoechst DNA content imaging, 48 h; Potency, µM (highest dose often 46.1 µM), without a hit: top-dose re-replication activation, hits mostly activators; 1.8% of 340,000 active; AID 624297; note: potency is the fitted concentration of half-maximal effect; % of control where 0% means no effect; nearly all actives have a fitted effect of over 55% in size
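Hoechst fluorescence of nuclei (405 nm excitation, 500-530 nm emission) measured by plate-scanning imager after 48 hr compound exposure at 37 C; re-replication scored as increased number of nuclei with elevated intensity.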
An asterisk follows results filed as active; i = inactive; ? = inconclusive; . = not tested or not shown; [ ] = another dose, or the depositor's remark. Compounds with a hit are over-represented: about 9.9% of the library has one in this group of screens. Unless noted, calls come from the whole dose curve; as a rule, active = well fitted curve in the direction sought with a large enough effect; inconclusive = small, poorly fitted or top-dose-only effect, or another doubt; inactive = no such curve, though single readings can be large; an effect the other way counts as inactive or inconclusive.

SMILES	KB-V1 cytotox	IL-1B inflam inh	MCF10A rereplic	KB-3-1 tox	SW480 rerep
COc1ccc(C(=O)N[C@H](C(=O)N2CCN(c3ccccc3F)CC2)C(C)C)cc1	i	-10.0	11.7%	i	-2.3%
CC(NC(=O)c1ccc2c(c1)N(Cc1ccc(Cl)cc1)C(=O)c1ccccc1S2=O)c1ccccc1 (stereo unspecified)	i	.	.	i	.
CCCCC(CC)CN=C(N)NC(N)=NCCCCCCN=C(N)NC(N)=NCC(CC)CCCC (stereo unspecified)	?	-103.7*	11.9µM*	?	?
Cc1ccc2[nH]c(=O)c3cc(C(=O)N(C)C4CCCCC4)sc3c2c1	i	.	2.4%	i	1.2%
COc1ccc(Cl)cc1NC(=O)CN1CCC(n2nnc3cc(C)ccc32)CC1	i	8.8	?	i	0.4%
O=C(CN1CC(=O)Nc2ccccc21)NCCc1ccc(Cl)cc1Cl	i	-101.9*	16.3%	i	10.6%
O=C(CCC(=O)OCC(=O)c1ccc([N+](=O)[O-])cc1)NC1CCCCC1	i	-5.9	-68.0%	i	?
Cc1cc(Nc2ccc(C(C)C)cc2)n2ncnc2n1	7.31µM*	25.4	2.6%	14.6µM*	-5.4%
Cc1cc(C=C2C(=O)c3ccccc3C2=O)c(C)n1-c1ccc(C(=O)O)cc1	i	-56.0*	14.4%	i	0.1%
CN(C)c1ccc(CNC(=O)CCn2cccn2)cc1	i	.	.	i	.
O=C1C(=Cc2cccn2-c2ccc(O)cc2)C(=O)c2ccccc21	i	-0.3	-5.2%	i	-5.5%
CCOC(=O)/C=C/C(=O)Nc1ccc(S(=O)(=O)N(C)c2ccccc2)cc1	i	-109.8*	?	i	22.4%
COc1cccc(-c2cnc3c(NC=O)cc(-c4cc(OC)c(OC)c(OC)c4)cn23)c1	?	22.1	.	i	.
CC/C(=N/NC(=O)c1ccc(Br)o1)c1ccc(Cl)cc1	14.6µM*	-3.7	1.4%	i	-107.5%
CCN(Cc1ccccc1)c1ccc(/C=N/N=C(N)N)cc1	?	-99.7*	?	?	?
COc1ccc(CCN(C)C(=O)c2cc(=O)c3ccccc3o2)cc1OC	?	-53.8*	-3.9%	i	0.7%
COCCCNCCCCOc1ccccc1-c1ccccc1	?	0.0	3.1%	?	?
Brc1ccc2oc3c(N4CCOCC4)ncnc3c2c1	16.4µM*	0.0	11.6%	i	-4.2%
Cc1cc(C)c(OCCN(C)Cc2ccccc2)c(Br)c1	i	8.6	7.9%	i	6.1%
O=C(Cn1cnc2sc3c(c2c1=O)CCCC3)NCC(=O)Nc1c(F)cccc1F	i	10.9	-2.8%	i	16.4µM*
COC(=O)Nc1ccc(S(=O)(=O)Nc2cccc3ccccc23)cc1	14.6µM*	13.1	29.8%	?	?
CC(=O)c1ccc(NC(=O)CSc2n[nH]c(-c3cccnc3)n2)cc1	i	23.5	-16.7%	i	-11.2%
O=[N+]([O-])c1ccc2[nH]cc(S(=O)(=O)N3CCN(c4cccc(Cl)c4)CC3)c2c1	?	-95.7*	9.7%	?	?
COc1cccc(NC(=O)c2cc(-c3cccnc3)nc3c(Cl)cccc23)c1	2.91µM*	-7.0	?	i	16.2%
CC1(OC(=O)C2CCCC2)C(=O)C=C2C=C(c3ccsc3)N(C3CCCCC3)C=C2C1=O (stereo unspecified)	i	-10.3	5.4%	20.6µM*	-11.9%
SMILES	KB-V1 cytotox	IL-1B inflam inh	MCF10A rereplic	KB-3-1 tox	SW480 rerep
NC(=O)CN1C(=O)NC2(CCCc3ccccc32)C1=O (stereo unspecified)	i	-2.0	2.4%	i	-1.7%
O=C(/C=C/c1cccs1)NC(=S)NNC(=O)c1ccccc1O	i	112.3	?	2.59µM*	?
COc1ccc(C(=O)Nc2ccc(O)c3ccccc23)cc1OC	i	17.0	-0.4%	i	10.5%
CCC(C)c1ccc(NC(=O)NCCN2CCCCC2)cc1 (stereo unspecified)	i	-52.0*	-13.7%	i	?
O=c1c2cn[nH]c2nc(SCc2c(F)cccc2F)n1-c1ccc(Cl)cc1	i	-74.3*	?	?	15.4%
COc1cc(/C=N/NC(=O)C(=O)/C=C2\NC(C)(C)Cc3ccccc32)ccc1O	i	-53.4*	?	i	?
CC(C)CNC(=S)N1CCN(c2nc(-c3ccc(Cl)cc3)cs2)CC1	i	-68.7*	0.2%	?	9.8%[1.84 µM]
COC(=O)c1ccccc1NC(=O)Cn1c(=O)n(CCCC(=O)NCCc2ccc(OC)c(OC)c2)c(=O)c2ccccc21	i	.	.	i	.
O=C(CSC1=Nc2ccccc2C2=NC(Cc3ccccc3)C(=O)N12)Nc1ccccc1C(F)(F)F (stereo unspecified)	i	.	.	i	.
CN(C)c1ccc(C=C(C#N)C(=O)c2ccccc2)cc1Br	i	-16.3	.	i	.
Cc1cc(C)c(NC(=O)c2ccc(S(=O)(=O)N(C)C)cc2)c(C)n1	i	34.5	18.4µM*	i	?
C=CCNc1nc(NCc2ccccc2)c(C#N)c2c1CN(C)CC2	?	?	?	?	15.0%
O=C(NCCc1csc(-c2ccc(F)cc2)n1)c1cccc(F)c1	i	.	.	?	.
CCCCc1c(Cc2cccc(F)c2)ncn1CCc1ccccc1OC	?	0.0	.	?	.
c1ccc(Cn2nnc3c(N4CCCC4)ncnc32)cc1	18.4µM*	-3.3	2.6%	i	-9.4%
COc1ccc2nc(Nc3nc(CSc4ccc(C)cc4)cc(=O)[nH]3)nc(C)c2c1	i	50.3	6.8%[9.22 µM]	?	-8.0%
CC(C)(O)C#Cc1ccc(C(=O)Nc2ccc3c(c2)OCO3)s1	i	-52.5*	8.7%	i	4.1%
Cc1ccc(C)c(S(=O)(=O)ON2C(=O)c3ccccc3C2=O)c1	i	-18.1	5.8µM*	?	?
CC1=C(C(=O)OCC2CCCO2)C(c2ccccc2Cl)NC(=O)N1 (stereo unspecified)	i	-1.3	-4.1%	i	-11.3%
CCOC(=O)c1nnc(-c2ccc(C)cc2)nc1Oc1ccccc1Cl	i	?	2.31µM*	i	?
